# Shown are actives, neighbours in structure and some others; about 4.1% of the full set was active somewhere.
# CASP6 VEID inh = inhibitors of human caspase-6; purified caspase-6, Z-VEID-R110 cleavage fluorescence; inhibition, % at 12.5 µM; P55212; 350,000 tested, 0.53% active;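 active means mean inhibition across replicates at least about 35%, with every replicate also reaching that limit, limit read from the data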;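 further: 0% = median of neutral control wells and 100% = no fluorescence left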
# F508del corr = correctors of CFTR F508del function in bronchial epithelial cells | CFBE cells, YFP halide quenching; stimulated with forskolin plus potentiator P3; % fluorescence drop versus neutral controls | activity (quench increase), % at 7.58 µM | 350,000 tested, 0.36% active;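 active means mean added fluorescence quench of at least 8% versus neutral control, with both replicates also reaching 8%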;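 further: cells transiently co-express mutant CFTR-F508del with the halide-sensitive YFP; corrector assay measuring rescue of mutant channel to the surface after 24 h compound exposure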
# NSD2 inh = blocks human histone methyltransferase NSD2. AID 743445. O96028. NSD2 peptide methylation, AlphaScreen, 120 min. inhibition, % at 12.5 µM. 310,000 tested, 0.54% active; in the data active means inhibition above about 50%
# PglD inh = inhibitors of Campylobacter jejuni PglD acetyltransferase. purified PglD enzyme, DTNB colorimetric CoA detection. inhibition, % at 12.5 µM. 360,000 tested, 0.098% active; in the data active means inhibition above about 16%, passing the limit was not always enough
# ALR H2O2 inh = inhibitors of human sulfhydryl oxidase ALR; purified ALR, DTT oxidation, H2O2 HRP-luminol luminescence; inhibition, % (no concentration beside the values); 290,000 tested, 3.8% active;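 active means mean replicate inhibition above about 79%, with every replicate also reaching it, limit read from the data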
# HIV Env fusion = HIV envelope-mediated fusion inhibition. HeLa-JRFL Env/CEM21 cell fusion, luciferase. inhibition, % at 12.3 µM. 360,000 tested, 1.1% active;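 active means mean replicate inhibition score of at least 50 and every replicate individually at or above 50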;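 further: 0% = plate neutral controls and 100% = maraviroc near 300 nM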
# * hit, by the source's call; . = no result shown; [ ] = another dose, or the depositor's remark.
SMILES,CASP6 VEID inh,F508del corr,NSD2 inh,PglD inh,ALR H2O2 inh,HIV Env fusion
O=C(N[C@H](Cc1ccccc1)C(=O)N1CCN(C(=O)N2CCOCC2)CC1)[C@H]1O[C@@H](n2ccc(=O)[nH]c2=O)[C@H](O)[C@@H]1O,51*,1,.,.,.,-12
COc1ccccc1S(=O)(=O)N[C@@H]1CC[C@@H](CC(=O)NCc2cc(F)cc(F)c2)O[C@@H]1CO,1,1,.,.,.,.
CC(=O)Nc1cccc(-c2csc(Nc3ccc(Cl)cn3)n2)c1,1,-1,-1,.,98*,-148
Cc1cccn2cc(CSc3ccccc3N)nc12,.,.,2,1,81*,-132
Cc1ccc(S(=O)(=O)Nc2ccc3c(c2)CC(=O)N([C@H](C)CO)C[C@H](C)[C@@H](CN(C)Cc2ccc(Cl)c(Cl)c2)O3)cc1,-1,7,.,-3,.,11[16.7 µM]
Cc1cc(=O)[nH]c(SCC(=O)Nc2ccc(N3CCCCC3)cc2)n1,3,-2,-5,-1,92*,.
Cc1ccc(NCc2nc3ccccc3n2C)cc1,.,.,1,-10,-2,.
C[C@@H]1CN([C@H](C)CO)S(=O)(=O)c2ccc(C#CC3CC3)cc2O[C@H]1CN(C)Cc1cncnc1,.,1,.,.,.,16[16.7 µM]
Cc1ccc(NC(=S)NNc2ncc(C(F)(F)F)cc2Cl)c(C)c1,.,.,2,0,6,.
C[C@@H]1CCCCO[C@@H](CN(C)S(=O)(=O)c2cccs2)[C@H](C)CN([C@H](C)CO)C(=O)c2cc(NC(=O)c3ccccc3)ccc2O1,.,2,.,4,.,-16[16.7 µM]
CN(c1cccc(NC(=O)CSc2ccc(Cl)cc2)c1)S(C)(=O)=O,.,.,13,2,-1,61*
Cc1noc(C)c1S(=O)(=O)Nc1cccc2c1O[C@H](CN(C)S(C)(=O)=O)[C@H](C)CN([C@H](C)CO)C2=O,3,1,.,-6,.,.
CCOC(=O)C1CCN(C(=O)c2oc3ccc(S(=O)(=O)N4CC(C)CC(C)C4)cc3c2C)CC1 (configuration not stated),.,.,4,-4,6,-8
COc1cc(C2C(C#N)=C(N)OC3=C2C(=O)CCC3)c([N+](=O)[O-])cc1OC (configuration not stated),.,.,75*,.,-54,-8
CN1CC(c2ccccc2Cl)C2(COc3ccccc3C2=O)C12C(=O)Nc1ccccc12 (configuration not stated),.,.,0,-5,-9,78*
CCCNC(=O)N(C)C[C@@H]1Oc2ncc(C3=CCCC3)cc2C(=O)N([C@@H](C)CO)C[C@H]1C,-3,-1,.,2,.,13[16.7 µM]
O=C(CC1CC1)N1[C@H](CO)[C@@H](c2ccccc2)C12CN(Cc1ccccc1F)C2,-1,1,.,.,.,.
CCOc1cc(/C=C2/C(=N)N3C(=NC2=O)SN=C3S(C)(=O)=O)ccc1OS(=O)(=O)c1ccccc1,.,.,14,0,95*,.
COc1cccc2c1C(=O)c1c(O)c3c(c(O)c1C2=O)C[C@@](O)(C(=O)CO)C[C@@H]3O[C@H]1C[C@H](N)[C@@H](O)[C@H](C)O1,.,.,.,-1,-20,.
O=C(NNc1cc(Br)c(O)c(Br)c1)c1ccccc1,10,3,3,.,99*,6
Cc1noc(NS(=O)(=O)c2ccc(NC(=O)c3ccc(N(C)C)cc3)cc2)c1C,4,-9,1,2,56,.
O=C(O)CCN1c2ccccc2Sc2ccccc21,3,-5,2,11,82*,-1
CCOc1ccc(Cc2nnc(SCC(=O)c3ccc(OC)cc3)o2)cc1,.,1,-1,5,-1,.
O=C(O)Cn1c(SCc2cccc3ccccc23)nc2ccccc21,.,.,7,2,98*,-46
CCOc1cc(/C=C2\SC(=S)N(NS(=O)(=O)c3ccc(C)cc3)C2=O)ccc1O,2,-1,22,-12,99*,1
SMILES,CASP6 VEID inh,F508del corr,NSD2 inh,PglD inh,ALR H2O2 inh,HIV Env fusion
COc1ccc(/C(N)=N/OC(=O)CSc2ccc(C)cc2)cc1OC,.,.,-2,.,-4,5
C[C@H](CO)N1C[C@H](C)[C@@H](CN(C)S(=O)(=O)c2ccc(F)cc2)Oc2cc(Br)ccc2S1(=O)=O,1,-4,.,-1,.,44[16.7 µM]
CO[C@@H]1CN(C)C(=O)c2cc(NS(C)(=O)=O)ccc2OC[C@@H](C)N(C(=O)NC(C)C)C[C@H]1C,.,-1,.,3,.,12[16.7 µM]
CN1[C@@H]2c3cccc(=O)n3C[C@@H]2[C@@H](CO)[C@@H]1C(=O)NCC1CCCCC1,1,0,.,-3,.,.
O=C1CSC(=S)N1/N=C/c1ccc(O)c(O)c1O,.,.,.,9,.,.
C[C@H]1CN([C@@H](C)CO)C(=O)c2cccc(NC(=O)c3nc4ccccc4s3)c2O[C@@H]1CN(C)Cc1ccc(-c2ccccc2)cc1,-2,0,.,5,.,7[16.7 µM]
Cn1c(=O)[nH]c(=O)c2c1nc(Br)n2Cc1ccc(Cl)cc1,-1,-1,-10,2,.,9
O=C(Nc1ccncc1)c1ccc2ncsc2c1,-3,-4,-1,-3,98*,1
O=C(Nc1ccc(Cl)cc1)C1CCCN(S(=O)(=O)c2cnc[nH]2)C1 (configuration not stated),2,-1,.,3,96*,8
CC(C)c1nc2n[nH]c(N)c2c2c1CSC(C)(C)C2,.,.,-1,.,98*,.
C[C@@H]1CN([C@H](C)CO)C(=O)c2cccc(NC(=O)NC3CCCCC3)c2O[C@@H]1CN(C)C(=O)Nc1cccc2ccccc12,4,4,.,0,.,-3[16.7 µM]
CO[C@@H]1CN(C)C(=O)c2ccc(NC(=O)c3nc4ccccc4s3)cc2OC[C@H](C)NC[C@H]1C,-3,-1,.,0,.,3[16.7 µM]
COc1ccccc1Nc1c2ccccc2nc2ccccc12,2,-1,14,-5,99*,57*
COc1ccc(/C=N/NC(=O)c2ccn[nH]2)cc1CSc1ccccn1,2,0,0,1,99*,-16
COc1cccc(NC(=O)N[C@H]2C=C[C@H](CC(=O)NCc3ccncn3)O[C@@H]2CO)c1,1,-4,.,1,.,-11[16.7 µM]
COc1ccc2nc(-c3ccco3)c(-c3ccco3)nc2c1,47*,1,-6,3,10,.
Cc1ccc(S(=O)(=O)N2CCCCC2)cc1NC(=O)CCNC(=O)c1ccc([N+](=O)[O-])cc1,-3,-4,0,-3,.,59*
COc1ccc(S(=O)(=O)Nc2ccc3c(c2)C(=O)N([C@H](C)CO)C[C@@H](C)[C@@H](CN(C)S(C)(=O)=O)OCCCC[C@@H](C)O3)cc1,2,-1,.,2,.,4[16.7 µM]
COc1cc2c(cc1OC)C(=O)C(Br)CC2 (configuration not stated),.,.,140*,11,.,.
Cc1noc(C)c1C(=O)NC(C)C12CC3CC(CC(C3)C1)C2 (configuration not stated),-1,0,-1,.,-4,21
Cn1cc(SCC(=O)Nc2ccc3c(c2)OCCO3)c2ccccc21,0,1,.,3,99*,-33
COCC(=O)N1C[C@@H]2[C@H](c3ccccc31)[C@H](CO)N2Cc1ccc(OC)cc1,1,10*,.,1,.,.
